# The panel holds about 83,000 compounds, 20% with a hit somewhere; the sample as a whole holds those more often.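 The test compound was applied at a single concentration to cells in 96-well plates for 48 hours, and percent growth was recorded.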 A number with no mark means an inactive call. Calls of active or inactive are those of the source. How the source made its calls: active means growth percent below 10; inactive means the rest.
# Key:
# Assay in all cases: NCI-60 one-dose screen, 48 h (100 = growth as untreated, 0 = no growth, -100 = all killed)
# Conditions in all cases: 10 µM unless noted
# NCI/ADR-RES ovarian = tested on: NCI/ADR-RES ovarian
# T-47D breast = tested on: T-47D breast
# BT-549 breast = tested on: BT-549 breast
# MDA-MB-435 melanoma = tested on: MDA-MB-435 melanoma
# SW-620 colon = tested on: SW-620 colon
# MCF7 breast = tested on: MCF7 breast
# HCT-116 colon = tested on: HCT-116 colon
# HCC-2998 colon = tested on: HCC-2998 colon
# KM12 colon = tested on: KM12 colon
Structure (SMILES),growth (NCI/ADR-RES ovarian),growth (T-47D breast) [%],growth (BT-549 breast),growth (MDA-MB-435 melanoma),growth (SW-620 colon),growth (MCF7 breast),growth (HCT-116 colon),growth (HCC-2998 colon),growth (KM12 colon)
CC(=O)[C@H]1CC[C@H]2[C@@H]3CC[C@H]4C[C@H](N)CC[C@]4(C)[C@H]3CC[C@]12C,89.4%,91,70.5%,65.1%,72.2%,70.6%,40.6%,92.8%,80.2%
COc1ccc(/C=C\c2cc(OC)c(OC)c(OC)c2)cc1NC(=O)/C=C/c1ccc(OC)c(OC)c1,-8.84% (active),40.2,39.1%,-51.4% (active),39.2%,21.3%,25%,-3.07% (active),27.3%
Cc1cnc(/C=C/C(=O)O)cc1-c1cc2c(cc1C)C(C)(C)CCC2(C)C,78.7%,80.3,69%,83.8%,86.6%,21.8%,57.2%,85.3%,57.3%
COc1cc([C@@H]2c3cc4c(cc3[C@H](OC(C)=O)[C@H]3COC(=O)[C@@H]23)OCO4)cc(OC)c1OC,-43% (active),99.2,8.82% (active),-24.4% (active),26.8%,13.5%,-14.2% (active),-21% (active),-37.1% (active)
CCCCNC(c1ccc(Cl)cc1)C(O)c1ccc(Cl)cc1 (stereo not given),40.9%,46.4,80.6%,21.4%,2.85% (active),3.13% (active),5.84% (active),-55.7% (active),21.6%
CCOP(=O)(Cc1ccc(C#N)cc1)OCC,108%,101,109%,114%,99.9%,88.6%,84.5%,110%,107%
Cc1ccc(C(=O)NCCCOc2ccc(N3C(N)=NC(N)=NC3(C)C)cc2Cl)cc1S(=O)(=O)F,108%,104,64.8%,73.1%,65.1%,75.4%,62.2%,89.8%,74.4%
CCOP1(=O)CC(C)=C(Cl)C(P(=O)(OCC)OCC)C1 (stereo not given),85.8%,96.4,112%,114%,97.3%,99.7%,107%,86.3%,114%
CC12CCC3C(CCC4=CC(=O)CCC43CF)C1CCC2=O (stereo not given),108%,39.4,97.2%,100%,126%,130%,110%,140%,117%
CN1CC(CNC(=O)OCc2ccccc2)CC2c3cccc4c3c(cn4C)CC21 (stereo not given),44.2%,31.6,50%,3% (active),35.9%,-55.3% (active),31.7%,-66.9% (active),38.1%
